Screens as filed in PubChem.
TWEAK Fn14 block: TWEAK-Fn14 signaling inhibition; TWEAK-stimulated Fn14 reporter cells, luciferase luminescence, 8 h; inhibition, % at 10 µM; 360,000 tested, 2% active; AID 1159606; in the data active means inhibition above about 50%
MITF TRPM1 inh: inhibitors of MITF-driven TRPM1 promoter in melanoma cells. SK-MEL-5 TRPM1 promoter luciferase, 24 h. inhibition, % at 12.5 µM. 330,000 tested, 0.83% active. AID 488899;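 active means mean inhibition across replicates of 60% or more, whatever share of single replicates reaches that level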
EBV LMP1 NFkB: inhibitors of Epstein-Barr LMP1-induced NF-kappaB reporter. LMP1-induced NF-kappaB luciferase reporter cells, luminescence. inhibition, % at 12.5 µM. 350,000 tested, 0.69% active; in the data active means inhibition above about 41%;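 further: 0% = neutral control wells and 100% = reference inhibitor control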
TROY NFkB inh: inhibitors of TROY-dependent NF-kB signaling; Q293 LMP1-TROYcd NF-kB luciferase reporter, 4 h; inhibition, % at 10 µM; 360,000 tested, 0.98% active;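 active means compounds whose plate-normalised and pattern-corrected inhibition of the luciferase reporter signal at the single screening dose is 50% or more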
MITF TRPM1 HTS: activators of MITF-driven TRPM1 promoter activity in SK-MEL-5 cells; SK-MEL-5 TRPM1-promoter luciferase, 24 h; % of positive control, neutral wells = 0; activation, % at 12.5 µM; 300,000 tested, 0.75% active; AID 588334;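 active means mean activation of at least 80% with every replicate also reaching 80%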;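 further: 0% = neutral control wells and 100% = parthenolide positive control wells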
LGR2 inh: inhibitors of bursicon-induced Drosophila LGR2 receptor cAMP signaling; 380,000 tested, 0.35% active; HEK293 LGR2, CRE-luciferase, bursicon-stimulated, 4 h; inhibition, % at 9.99 µM; AID 720647;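 active means drop in luminescence signal, shown as inhibition above about 50% in the replicate tests, limit read from the data, passing the limit was not always enough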;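 further: agonist challenge used bursicon conditioned medium at about half maximal strength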
Starred values were filed as active, the others as inactive; x = no result shown. The list is not random: actives were taken first. Their share in the collection is about 3%.

SMILES	TWEAK Fn14 block	MITF TRPM1 inh	EBV LMP1 NFkB	TROY NFkB inh	MITF TRPM1 HTS	LGR2 inh
CCCN1C[C@@H](C)[C@H](OC)CN(C)C(=O)c2cc(NS(C)(=O)=O)ccc2OC[C@@H]1C	x	x	x	x	x	-2.0
C[C@H](CO)N1C[C@H](C)[C@@H](CN(C)S(=O)(=O)c2cccs2)Oc2ccc(NC(=O)CCCCCC(=O)Nc3ccccc3N)cc2C1=O	x	x	x	x	x	4.4
C[C@H](CO)N1C[C@H](C)[C@@H](CN(C)C(=O)Nc2ccccc2)Oc2ccc(NC(=O)Nc3ccc(F)cc3)cc2CC1=O	x	x	x	x	x	7.4
Cn1cc([N+](=O)[O-])c(C(=O)Nc2sc3c(c2C#N)CCC3)n1	0.3	67.7*	-8.4	-7.1	-66.5	-25.8
c1ccc(-n2ncc3c(N4CCC5(CC4)OCCO5)ncnc32)cc1	-1.3	-81.2	-27.9	-62.0	93.2*	x
CNC[C@H]1OCCCC[C@@H](C)Oc2ccc(NC(=O)Nc3c(C)noc3C)cc2C(=O)N([C@H](C)CO)C[C@H]1C	x	x	x	x	x	-5.8
O=C(Nc1ccccc1Cl)C(=O)c1cn(CC(=O)N2CCOCC2)c2ccccc12	-3.5	-77.5	-28.8	-69.5	83.2*	-50.2
CCCN1C[C@H](C)[C@H](OC)CN(C)C(=O)c2cc(NC(=O)NC3CCCCC3)ccc2OC[C@H]1C	x	x	x	x	x	-43.3
COCc1nn2c(N)c(-c3ccccc3)cnc2c1-c1ccccc1	-9.2	-104.8	-22.9	-12.2	107.8*	-69.6
O=C(CCc1ccccc1)NC(c1cccs1)c1cc(Cl)c2cccnc2c1O (centres undefined)	9.0	56.4	53.9*	8.2	-57.8	22.8
Cc1ccc(C(=O)CC(=O)c2ccccc2C)c(O)c1	14.8	10.6	12.4	5.1	-9.1	-9.7
CN1CN=C(NS(=O)(=O)c2ccc([N+](=O)[O-])cc2)NC1	55.1*	8.7	2.2	1.9	-5.3	1.8
Oc1ccc(Nc2nc(-c3ccccc3)nc3ccccc23)cc1	27.2	11.1	2.4	5.8	-7.1	3.9
N#Cc1c(NC(=O)c2ccccc2Cl)n(Cc2ccccc2)c2nc3ccccc3nc12	86.2*	3.0	11.1	65.2*	-7.4	19.0
CCN1C(=O)/C(=C\c2nc3ccccc3c(=O)n2CC)c2ccccc21	19.4	-4.2	-36.6	6.2	9.0	-3.0
CCCCN1C(=O)C2(OCCCO2)c2cccc(C)c21	100.4*	2.9	-6.2	2.2	-1.1	21.2
C#CCOCCOCCOCCNc1nc(N2CCN(C(=O)CCCCCCCCCCNC(=O)[C@H]([C@@H](C)CC)n3cc(CCCCN=C(N)N)nn3)CC2)nc(N2CCN(C(=O)CCCCCCCCCCNC(=O)[C@H](CO)n3cc(CCCCCN)nn3)CC2)n1	-0.3	85.2*	3.0	20.9	-84.2	x
COc1cc(OC)cc(-n2nnnc2SCC(=O)Nc2nc3c(s2)CCCC3)c1	1.0	3.1	0.2	2.7	2.7	-6.0
CC1(C)CC(=O)C=C(NC2=CC3OC(c4ccccc4)OCC3OC2=O)C1 (centres undefined)	76.2*	70.8*	-23.7	17.0	-70.5	86.0*
CCOc1cc(CNCCCN2CCOCC2)cc(Cl)c1OCC(=O)NC(C)(C)C	-10.6	-5.3	7.3	-4.2	7.3	18.6
COCCNc1oc(-c2ccc(C)cc2)nc1C#N	-44.0	-65.4	-15.5	-88.2	66.0	x
O=C(C[C@H]1CC[C@@H](NS(=O)(=O)c2ccccc2)[C@H](CO)O1)N1CCN(c2ccccc2)CC1	x	x	x	x	x	5.9
c1coc(CN(Cc2ccco2)c2ncnc3c2oc2ccccc23)c1	65.5*	0.6	5.1	17.7	-1.8	x
COc1ccc(NC(=O)Nc2ccc3c(c2)C(=O)N([C@@H](C)CO)C[C@H](C)[C@H](CN(C)C(=O)c2ccccc2)OCCCC[C@@H](C)O3)cc1	x	x	x	x	x	13.4
O=C(C1CCCC1)N1CC[C@@H]2[C@H](CO)Nc3ccc(C4=CCCCC4)cc3[C@@H]21	x	x	x	x	x	11.7
SMILES	TWEAK Fn14 block	MITF TRPM1 inh	EBV LMP1 NFkB	TROY NFkB inh	MITF TRPM1 HTS	LGR2 inh
O=C(Nc1ccc(F)cc1)N1C[C@@H]2[C@H](c3ccccc31)[C@@H](CO)N2C(=O)Cc1cccnc1	x	x	x	x	x	-9.0
COCc1ccc(-c2c(-c3ccc(OC)cc3)oc(=O)c3cc(OC)c(OC)cc23)cc1	-22.3	-105.4	-17.4	-59.2	110.9*	-13.0
Cc1cc(C)n(-c2nc(Nc3ccccc3C(F)(F)F)nc(-n3nc(C)cc3C)n2)n1	81.4*	7.0	33.4	79.5*	-9.1	x
O=c1oc(CCCO)cc2ccc(C#Cc3ccsc3)cc12	-29.1	-119.3	-20.4	-23.0	121.4*	-60.5
C#CCOCCOCCOCCNc1nc(N2CCN(C(=O)CCCCCCCCCCNC(=O)[C@H]([C@@H](C)CC)n3cc(CCCCCN)nn3)CC2)nc(N2CCN(C(=O)CCCCCCCCCCNC(=O)[C@H]([C@@H](C)CC)n3cc(CCCCN=C(N)N)nn3)CC2)n1	41.8	98.7*	9.5	38.9	-97.4	x
Cc1csc2c(N3CCN(C(=S)Nc4ccc(C(F)(F)F)cc4)CC3)ncnc12	26.3	5.9	-3.5	6.7	-8.2	17.8
Cn1nccc1C(=O)Nc1ccc(S(=O)(=O)N2CCCC2)cc1	1.3	-4.6	6.3	6.5	5.8	5.0
O=c1oc2ccccc2cc1-c1nc2ccccc2o1	20.0	-45.0	-26.2	-0.1	45.8	9.5
C[C@@H]1CCCCO[C@H](CN(C)C(=O)Nc2ccc3c(c2)OCO3)[C@@H](C)CN([C@@H](C)CO)C(=O)c2cc(NC(=O)c3ccccc3)ccc2O1	x	x	x	x	x	11.2
CN(C)CC(=O)N1[C@@H]2c3ccc(C4=CCCC4)c(=O)n3C[C@H]1[C@H](CO)[C@H]2C(=O)NCC1CCCCC1	x	x	x	x	x	-6.3
O=C(CCCN1C(=O)/C(=C/c2ccccc2Cl)SC1=S)NNC(=O)c1ccccc1	70.0*	8.3	23.4	56.7*	-9.3	29.6
Fc1ccccc1CSc1ncnc2c1ncn2C1CCCCO1 (centres undefined)	16.3	-83.2	-17.0	5.2	88.7*	-76.0
Cc1ccn2cc(-c3ccc4c(c3)NC(=O)CO4)nc2c1	-32.0	-93.0	-24.4	-64.0	103.5*	-16.6
O=C(COC(=O)c1cc([N+](=O)[O-])ccc1N1CCOCC1)NCc1ccccc1	-12.6	x	-1.9	0.5	x	7.6
CCCC(=O)N1CCC2(CC1)CN(C(=O)C1CCOCC1)[C@@H](CO)c1[nH]c3cc(OC)ccc3c12	x	x	x	x	x	23.3
CCCCNC1C(CC)C(CCC)C(C#N)(C#N)C1(C#N)C#N (centres undefined)	55.6*	36.5	24.4	17.0	-38.7	x
Cc1cc(Cl)c(S(=O)(=O)N2CCN(c3ccccn3)CC2)cc1OCC(=O)NC1CCCCC1	62.7*	6.2	32.5	53.2*	-2.0	18.6
COc1cc([N+](=O)[O-])cc(/C=N/NC(=O)C(O)(c2ccccc2)c2ccccc2)c1O	2.4	8.7	-2.8	14.7	-7.8	12.9
CC(C)(C)OC(=O)CC[C@@H](C(=O)NCCCCCCCCCCC(=O)N1CCN(C(=O)OC(C)(C)C)CC1)n1cc(CCCCCNC(=O)OC(C)(C)C)nn1	13.3	12.4	6.1	-14.2	-9.1	0.1
O=C(CCCOc1ccccc1)N1CCCCC1	86.5*	5.8	25.9	57.8*	-1.3	x
CCNC(=O)Nc1ccc2c(c1)C(=O)N(C)[C@@H]1CC[C@@H](CC(=O)NCc3ccccc3F)O[C@H]1CO2	x	x	x	x	x	8.8
COc1ccc(C2C(C(=O)c3ccccc3)=C(C)Nc3nc4ccccc4n32)c(OC)c1 (centres undefined)	75.8*	x	-2.7	52.9*	x	x
